Experimental data reported in PubChem BioAssay (NCI).
About 79,000 compounds went through this panel and 15% of them were active in at least one assay; those are over-represented in the sample as a whole. Active and inactive are the calls of the source. Rule as the data show it: active = growth inhibition above about 70%; inactive = the rest.

Assays:
[1] = NCI Yeast Anticancer Drug Screen. Data for the rad52 strain (AID 147);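 also: 0% = growth of vehicle-treated control cultures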; conditions: S. cerevisiae rad52 mutant growth inhibition, active compounds read high
Summary of the method: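 Screen used a yeast mutant impaired in DNA repair. After compound exposure, growth was measured. Values reflect inhibition compared with vehicle-treated cells.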

[2] = NCI Yeast Anticancer Drug Screen. Data for the wt1 strain (AID 149);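 also: 0% = growth of vehicle-treated wt1 cultures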; conditions: S. cerevisiae wt1 strain (SPY 50644) growth inhibition, active compounds read high
Summary of the method: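 wt1 yeast, compound-treated; % growth inhibition vs vehicle control.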

[3] = NCI Yeast Anticancer Drug Screen. Data for the rad50EPP+ strain (AID 151);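 also: 0% = growth of vehicle-treated control cultures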; conditions: S. cerevisiae rad50 mutant strain, active compounds read high
Summary of the method: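 Exposing the rad50EPP+ strain to each compound, growth was compared with vehicle-only cultures to give inhibition.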

[4] = NCI Yeast Anticancer Drug Screen. Data for the mgt1 strain (AID 153); conditions: S. cerevisiae mgt1 mutant growth inhibition, active compounds read high
Summary of the method: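 Genetically defined yeast (mgt1) treated with compound; inhibition of growth expressed against vehicle-treated controls.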

[5] = NCI Yeast Anticancer Drug Screen. Data for the rad50 strain (AID 155);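 also: 0% = growth of vehicle-only cultures of the same strain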; conditions: S. cerevisiae rad50 strain growth inhibition, active compounds read high
Summary of the method: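 Genetically altered yeast (DNA repair pathway); compound treatment; growth inhibition vs vehicle ctrl.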

[6] = NCI Yeast Anticancer Drug Screen. Data for the mec2-1 strain (AID 157); conditions: S. cerevisiae mec2-1 strain, active compounds read high
Summary of the method: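 Readout is yeast growth inhibition, normalised to vehicle-treated controls, in the mec2-1 strain exposed to compound.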

[7] = NCI Yeast Anticancer Drug Screen. Data for the rad14 strain (AID 159);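 also: 0% = growth of vehicle-treated control cultures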; conditions: S. cerevisiae rad14 strain growth inhibition, active compounds read high
Summary of the method: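 Test compounds were applied to a repair-deficient yeast strain. Its growth was then compared with that of cultures given vehicle alone, and inhibition was expressed relative to those controls.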

[8] = NCI Yeast Anticancer Drug Screen. Data for the sgs1 mgt1 strain (AID 161);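 also: 0% = growth of cultures given vehicle only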; conditions: S. cerevisiae sgs1 mgt1 strain, active compounds read high
Summary of the method: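 Percent growth inhibition was derived by comparing compound-exposed mutant yeast with vehicle-exposed cultures. The strain carries alterations in DNA damage repair.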

[9] = NCI Yeast Anticancer Drug Screen. Data for the CLN2oe strain (AID 163);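 also: 0% = growth of vehicle-only control cultures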; conditions: S. cerevisiae CLN2oe strain, active compounds read high
Summary of the method: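 Values reflect how much compound exposure reduced yeast growth, referenced to vehicle-exposed cells. Assay organism is a strain with a defined genetic change affecting cell-cycle control.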

[10] = NCI Yeast Anticancer Drug Screen. Data for the cln2 rad14 strain (AID 165);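 also: 0% = growth equal to vehicle treated cultures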; conditions: S. cerevisiae cln2 rad14 strain, active compounds read high
Summary of the method: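 Relative to vehicle controls, growth inhibition of compound-treated cln2 rad14 yeast was recorded.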

[11] = NCI Yeast Anticancer Drug Screen. Data for the bub3 strain (AID 167); conditions: S. cerevisiae bub3 mutant strain, active compounds read high
Summary of the method: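 Yeast carrying a defined mutation is treated with each compound, and growth is compared with that of vehicle-exposed cells to give inhibition.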

[12] = NCI Yeast Anticancer Drug Screen. Data for the wt2 strain (AID 169);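 also: 0% = growth of vehicle-treated yeast cultures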; conditions: S. cerevisiae wt2 strain growth inhibition, active compounds read high
Summary of the method: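 Values express reduction in yeast growth under compound treatment, referenced to vehicle-treated cells.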

[13] = NCI Yeast Anticancer Drug Screen. Data for the mlh1 strain (AID 171);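 also: 0% = growth of vehicle-treated control cultures of the same strain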; conditions: S. cerevisiae mlh1 strain growth inhibition, active compounds read high
Summary of the method: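 Steps: expose the defined-mutant yeast strain to compound; expose a parallel culture to vehicle; measure growth; express compound effect as inhibition relative to the vehicle culture.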

[14] = NCI Yeast Anticancer Drug Screen. Data for the sgs1 strain (AID 173);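 also: 0% = growth of vehicle-only control cultures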; conditions: S. cerevisiae sgs1 mutant, active compounds read high
Summary of the method: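 Treat defined-mutant yeast with compound; measure growth; calculate inhibition relative to vehicle-treated cells.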

[15] = NCI Yeast Anticancer Drug Screen. Data for the mlh1 rad18 strain (AID 175); conditions: S. cerevisiae mlh1 rad18 strain growth inhibition, active compounds read high
Summary of the method: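 Test agents were incubated with a yeast strain of defined genotype (DNA damage repair defect). Inhibition of growth was derived by comparison with vehicle-exposed cultures.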

[16] = NCI Yeast Anticancer Drug Screen. Data for the rad18 strain (AID 177); conditions: S. cerevisiae rad18 mutant growth inhibition, active compounds read high
Summary of the method: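 A genetically defined yeast mutant impaired in DNA damage repair was treated with test compounds, then its growth was measured against cultures receiving vehicle alone.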

[17] = at 5.0 µM (retest, dose inferred, filed as 0.5)
[18] = at 50.0 µM (retest, dose inferred, filed as 5.0)

Measured: growth inhibition

CC(=O)c1cc2c(Cl)cc(Cl)cc2oc1=O
inactive: [1]; at 1.2 µM 20% | [1]; at 3.7 µM 19% | [1]; at 11.0 µM 4% | [1]; at 33.0 µM 9% | [1]; at 100.0 µM 20% | [2]; at 1.2 µM -38% | [2]; at 3.7 µM -33% | [2]; at 11.0 µM -38% | [2]; at 33.0 µM -33% | [2]; at 100.0 µM -22% | [3]; at 1.2 µM -15% | [3]; at 3.7 µM -16% | [3]; at 11.0 µM -2% | [3]; at 33.0 µM -10% | [3]; at 100.0 µM 15% | [4]; at 1.2 µM 9% | [4]; at 3.7 µM 5% | [4]; at 11.0 µM -13% | [4]; at 33.0 µM -4% | [4]; at 100.0 µM 6% | [5]; at 1.2 µM -24% | [5]; at 3.7 µM -17% | [5]; [17] 30% | [5]; at 11.0 µM -13% | [5]; at 33.0 µM -20% | [5]; at 50.0 µM -5.9% | [5]; at 100.0 µM -5% | [6]; at 1.2 µM 8% | [6]; at 3.7 µM 0% | [6]; at 11.0 µM -14% | [6]; at 33.0 µM 3% | [6]; at 50.0 µM 53.8% | [6]; at 100.0 µM -8% | [7]; at 1.2 µM -19% | [7]; at 3.7 µM -21% | [7]; at 11.0 µM -13% | [7]; at 33.0 µM -6% | [7]; at 100.0 µM 14% | [8]; [17] -8% | [8]; [18] 20% | [9]; at 1.2 µM -26% | [9]; at 3.7 µM -22% | [9]; at 11.0 µM -7% | [9]; at 33.0 µM -10% | [9]; at 100.0 µM -5% | [10]; [17] 64% | [11]; at 1.2 µM -21% | [11]; at 3.7 µM -17% | [11]; [17] 24% | [11]; at 11.0 µM -4% | [11]; at 33.0 µM -25% | [11]; [18] 46% | [11]; at 100.0 µM 13% | [12]; at 1.2 µM -22% | [12]; at 3.7 µM -27% | [12]; at 11.0 µM -34% | [12]; at 33.0 µM -40% | [12]; at 100.0 µM -18% | [13]; at 1.2 µM -36% | [13]; at 3.7 µM -35% | [13]; at 11.0 µM -32% | [13]; at 33.0 µM -12% | [13]; at 100.0 µM -5% | [14]; at 1.2 µM -31% | [14]; at 3.7 µM -40% | [14]; at 11.0 µM -29% | [14]; at 33.0 µM -15% | [14]; at 100.0 µM -42% | [15]; [17] 35% | [15]; at 50.0 µM 1.3% | [16]; at 1.2 µM 10% | [16]; at 3.7 µM -3% | [16]; at 11.0 µM -11% | [16]; at 33.0 µM -11% | [16]; at 100.0 µM -6%
active: [5]; [18] 83% | [6]; [17] 77% | [6]; [18] 94% | [10]; [18] 71% | [15]; [18] 96%

NNC(=S)Nc1cccc2ccccc12
active: [6]; [18] 78%
inactive: [1]; at 1.2 µM -10% | [1]; at 3.7 µM -35% | [1]; at 11.0 µM -29% | [1]; at 33.0 µM 8% | [1]; at 100.0 µM 20% | [2]; at 1.2 µM -21% | [2]; at 3.7 µM -17% | [2]; at 11.0 µM -24% | [2]; at 33.0 µM -7% | [2]; at 100.0 µM 7% | [3]; at 1.2 µM -48% | [3]; at 3.7 µM -52% | [3]; at 11.0 µM -54% | [3]; at 33.0 µM -45% | [3]; at 100.0 µM 4% | [4]; at 1.2 µM -16% | [4]; at 3.7 µM -45% | [4]; at 11.0 µM -23% | [4]; at 33.0 µM -7% | [4]; at 100.0 µM 60% | [5]; at 1.2 µM -31% | [5]; at 3.7 µM -26% | [5]; [17] 45% | [5]; at 11.0 µM -31% | [5]; at 33.0 µM -6% | [5]; [18] 35% | [5]; at 50.0 µM 23.6% | [5]; at 100.0 µM 43% | [6]; at 1.2 µM -16% | [6]; at 3.7 µM -41% | [6]; [17] 60% | [6]; at 11.0 µM -20% | [6]; at 33.0 µM -9% | [6]; at 50.0 µM 23.8% | [6]; at 100.0 µM 12% | [7]; at 1.2 µM -14% | [7]; at 3.7 µM -33% | [7]; at 11.0 µM -50% | [7]; at 33.0 µM -32% | [7]; at 100.0 µM 28% | [8]; [17] -11% | [8]; [18] 54% | [9]; at 1.2 µM 5% | [9]; at 3.7 µM -3% | [9]; at 11.0 µM 2% | [9]; at 33.0 µM 3% | [9]; at 100.0 µM 27% | [10]; [17] 31% | [10]; [18] 67% | [11]; at 1.2 µM -6% | [11]; at 3.7 µM -9% | [11]; [17] 36% | [11]; at 11.0 µM -15% | [11]; at 33.0 µM 13% | [11]; [18] 59% | [11]; at 100.0 µM 55% | [12]; at 1.2 µM -40% | [12]; at 3.7 µM -36% | [12]; at 11.0 µM -33% | [12]; at 33.0 µM -16% | [12]; at 100.0 µM 17% | [13]; at 1.2 µM -37% | [13]; at 3.7 µM -38% | [13]; at 11.0 µM -29% | [13]; at 33.0 µM -13% | [13]; at 100.0 µM 48% | [14]; at 1.2 µM -14% | [14]; at 3.7 µM -33% | [14]; at 11.0 µM -19% | [14]; at 33.0 µM -8% | [14]; at 100.0 µM 37% | [15]; [17] 40% | [15]; [18] 62% | [15]; at 50.0 µM 49.2% | [16]; at 1.2 µM -32% | [16]; at 3.7 µM -39% | [16]; at 11.0 µM -21% | [16]; at 33.0 µM 2% | [16]; at 100.0 µM 18%
